Test in all cases: NCI-60 one-dose screen, 48 h (100 = growth as untreated, 0 = no growth, -100 = all killed)
Holding throughout (conditions): 10 µM unless noted

Assay [1] relates to RPMI-8226 leukemia.
In assay [2] the test system is OVCAR-8 ovarian.
Assay [3] deals with OVCAR-5 ovarian.
In assay [4] the test system is OVCAR-4 ovarian.
Assay [5] deals with SK-OV-3 ovarian.
For assay [6], the system named is IGROV1 ovarian.
The subject of assay [7] is OVCAR-3 ovarian.
Assay [8] concerns HS 578T breast.
The test system of assay [9] is NCI/ADR-RES ovarian.
Assay [10] has as its system T-47D breast.
Assay [11] relates to MDA-MB-435 melanoma.
Assay [12] concerns SW-620 colon.
In assay [13] the test system is MCF7 breast.
The test system of assay [14] is HCT-116 colon.
For assay [15], the system named is HCC-2998 colon.
The subject of assay [16] is KM12 colon.
In assay [17] the test system is MDA-MB-468 breast.
Assay [18] has as its system SR leukemia.
Assay [19] has as its system BT-549 breast.

About 83,000 compounds went through this panel and 20% of them were active in at least one assay; those are over-represented in the sample as a whole.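 Activity criterion: percent growth below 10, measured after cells in 96-well plates were exposed to a single compound concentration for 48 hours.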 A number with no mark means an inactive call. Active and inactive are the calls of the source.

With `COc1ccc(C(=O)/C=C/c2ccccc2Cl)cc1S(N)(=O)=O`, the growth in [1] is 120%; in [2] it was 110%; in assay [3] it was 99.3%; in assay [4], 118%; in assay [5], 110%; in assay [6], 101%. Also, the growth in assay [7] is 90.7%; in [8], 107%; in assay [9], 104%; in assay [10], 106%; in assay [11] it was 117%; in [12], 107%. Moreover, the growth in assay [13] is 96.2%; in [14], 106%; in [15] it was 114%; in [16] it was 111%; in assay [17] it was 109%.
On to `Brc1ccc(-c2n(Cc3ccc4ccccc4c3)c(-c3ccccc3)c(-c3ccccc3)[n+]2Cc2ccc3ccccc3c2)cc1`, for which the growth is -36.8% (active) in [18]; -77.4% (active) in assay [2]; -83.3% (active) in [4]; -96.7% (active) in assay [5]; -81.7% (active) in assay [6]; -79% (active) in assay [7]. Also, the growth in assay [8] is -46.3% (active); in [9], -78.2% (active); in [10], -76.7% (active); in [19] it was -96.7% (active); in [11], -91% (active); in assay [12] it was -86% (active). The growth in assay [13] is -69.8% (active); in assay [14], -97.9% (active); in [15] it was -88.9% (active); in [16], -93.4% (active); in assay [17], -71.2% (active).
As for `CC(=O)N1CCN(Cc2ccc3c(NNC(=O)c4cnccn4)nc4cc(F)ccc4n23)CC1`, the growth in assay [1] was 25.7%; in [2], 17.2%; in [3] it was 50.1%; in assay [4], 32.6%; in assay [5], 25%; in assay [6] it was 28.2%. Further, the growth was 56.7% in [7]; 56.3% in assay [8]; 7.69% (active) in [9]; 16.4% in assay [10]; 37.4% in [11]; 38.8% in assay [12]. For the same compound, the growth in assay [13] is 16.4%; in assay [14], 19.5%; in [15] it was 61.3%; in [16] it was 32.6%; in assay [17] it was 6.88% (active).
Take `CC(=O)Nc1cccc(Nc2nccc(N[C@@H](C)c3ccccc3)n2)c1`: the growth is 2.48% (active) in assay [18]; 9.3% (active) in assay [2]; 34.2% in assay [3]; 50.7% in assay [4]; 38.9% in assay [5]; 15.9% in assay [6]. Besides, the growth is 18% in [7]; 3.58% (active) in assay [9]; 40.2% in [10]; 9.69% (active) in [19]; 18.7% in [11]; 16.5% in assay [13]. For the same compound, the results for the growth in assay [15], in assay [16] and in assay [17] were 27.1%, 3.5% (active) and 18.1%, respectively.
`CC12CC[C@@H]3[C@]4(C)COC(c5cn[nH]c5-c5cccc(Br)c5)O[C@@H]4CC[C@@]3(C)[C@@H]1CC(C1=CCOC1=O)O2` (stereo not given in full): the growth in assay [18] is 28%; in assay [2], 31%; in [3], 76.8%; in [5], 53.8%; in assay [6] it was 48.7%; in assay [7], 40.6%. Also, the growth in assay [8] is 51.5%; in [9] it was 25.3%; in assay [10] it was 17.7%; in [19], -3.03% (active); in assay [11], 36.1%; in assay [12], 48.5%. The growth in assay [14] is 15.3%; in [15], 35.6%; in [16], 13.5%; in [17], 17.4%.
Turning to `CN(C)c1nc(NCCNS(=O)(=O)c2ccc(C(=O)/C=C/c3ccc(C(F)(F)F)cc3)cc2)nc(Nc2ccc(F)cc2)n1`, the growth is -26.2% (active) in assay [18]; -62.1% (active) in assay [2]; -68.9% (active) in [3]; 66% in assay [5]; -40.6% (active) in assay [6]; -86.7% (active) in [7]. The growth is 52.1% in assay [8]; -54.3% (active) in assay [9]; 15.7% in assay [10]; -71.2% (active) in [19]; -81.1% (active) in assay [11]; -77.1% (active) in assay [12]. The growth is -78.6% (active) in assay [13]; -59.1% (active) in [14]; -95.7% (active) in assay [15]; -78.9% (active) in assay [16]; -23.6% (active) in assay [17].
Consider `COc1ccc(C(=O)/C=C/c2cccc(Cl)c2Cl)cc1S(N)(=O)=O`, for which the growth was -8.84% (active) in assay [1]; -64% (active) in assay [2]; -7.8% (active) in assay [3]; 35.9% in [4]; 43.3% in assay [5]; 10.1% in assay [6]. In addition, the growth is -56.1% (active) in assay [7]; 35.6% in assay [8]; 13.3% in [9]; -17.3% (active) in assay [10]; 14.3% in assay [11]; -47.3% (active) in assay [12]. For the same compound, the growth in [13] was -39.7% (active); in assay [14] it was -98% (active); in assay [15] it was -48.5% (active); in assay [16], -62.3% (active); in [17] it was -16.4% (active).
With `C#CCOc1ccc(/C=N/Nc2nc(-c3cc4cc(Br)ccc4oc3=O)cs2)cc1OC`, the growth in assay [18] is 80.2%; in assay [2], 65.7%; in [4], 47.8%; in [5], 25.7%; in assay [6], 83.1%; in assay [7], 87.3%. Moreover, the growth in assay [8] is 86.8%; in assay [9], 63.8%; in assay [10], 51.1%; in assay [19], 48.5%; in assay [11] it was 78.7%; in assay [12] it was 77.6%. Moreover, the growth in assay [13] is 41.9%; in assay [14] it was 71.5%; in [15], 39.6%; in assay [16] it was 51.1%; in assay [17] it was 26.8%.
For `NS(=O)(=O)c1ccc(-n2cc(-c3cccc(NC(=O)c4ccc(Cl)c(C(F)(F)F)c4)c3)nn2)cc1`, the growth in assay [1] is 46.3%; in assay [2], -60.8% (active); in assay [3], 28.6%; in [4], 44.7%; in assay [5] it was 55.7%; in assay [6], 58.6%. Also, the growth was -4.74% (active) in assay [7]; 32.1% in assay [8]; 78.2% in assay [9]; -11.1% (active) in [10]; 47.2% in [11]; 42% in assay [12]. Further, the growth in assay [13] was 1.38% (active); in assay [14], 26.2%; in assay [15], 41.8%; in assay [16], 5.73% (active); in [17], -0.759% (active).

These data come from PubChem BioAssay (NCI).
